Compounds with a hit are over-represented: about 2.9% of the library has one in this group of screens.
ADAM10 inh: human ADAM10 inhibitors, primary screen, biochemical, QFRET, HTS; inhibition, % at 7 µM; actives 0.62% (n = 370,000); recombinant ADAM10, EDANS/DABCYL FRET peptide cleavage, 3 h; Disintegrin and metalloproteinase domain-containing protein 10 (Homo sapiens), O14672;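 active = inhibition above a per-campaign cutoff equal to the mean of compounds falling between control-based bounds plus 3 SD, cut at about 20% in these data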;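 note: 0% = DMSO wells while the 100% control is not disclosed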
KLK7 zymogen act: proKLK7 zymogen activators, primary screen, biochemical, fluorescence intensity; activation, % at 7 µM; Kallikrein-7 (Homo sapiens), P49862; actives 0.9% (n = 370,000); purified proKLK7, EDANS-DABCYL substrate fluorescence; 100% is mature enzyme control, 0% vehicle; AID 652039, 2013;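 active = activation above the mean of all tested compounds plus 3 SD, computed per campaign excluding outliers beyond control limits, cut at about 13% in these data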
Target sequence (P49862 whole entry, looked up): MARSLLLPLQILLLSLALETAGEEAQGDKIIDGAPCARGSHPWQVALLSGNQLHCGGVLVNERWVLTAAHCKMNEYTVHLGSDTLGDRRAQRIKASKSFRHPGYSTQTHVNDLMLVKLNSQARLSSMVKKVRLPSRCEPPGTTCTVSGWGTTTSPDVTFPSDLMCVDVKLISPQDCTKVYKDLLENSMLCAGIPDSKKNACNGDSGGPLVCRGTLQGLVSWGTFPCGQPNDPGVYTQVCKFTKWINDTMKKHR
PLC-gamma1 inh: PLC-gamma1 enzyme inhibitors, primary screen, biochemical, fluorescence, purified enzyme | 1-phosphatidylinositol 4,5-bisphosphate phosphodiesterase gamma-1 (Homo sapiens), P19174 | fluorogenic substrate | inhibition, % at 12.2 µM | actives 0.84% (n = 370,000) | AID 720700, 2013; in the data active = inhibition above about 9.5%
PLC-beta3 inh: human PLC-beta3 inhibitors, primary screen, biochemical, fluorescence | inhibition, % at 12.2 µM | AID 720704, 2013 | Purified PLC-beta3, fluorogenic substrate | actives 0.18% (n = 370,000) | 1-phosphatidylinositol 4,5-bisphosphate phosphodiesterase beta-3 (Homo sapiens), Q01970; in the data active = inhibition above about 11%;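 note: 0% = median of compound wells on plate and 100% = full blocker control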
ADAM17 inh: ADAM17 inhibitors, primary screen, biochemical, QFRET | Disintegrin and metalloproteinase domain-containing protein 17 (Homo sapiens), P78536 | recombinant ADAM17, EDANS/DABCYL FRET peptide cleavage | inhibition, % at 6.95 µM | actives 0.83% (n = 370,000);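 active = inhibition above the mean of compounds lying between control limits plus 3 SD, set per campaign, cut at about 8.5% in these data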;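 note: 0% = DMSO-only wells as the low control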
ADAM10 counter: ADAM10 inhibitors, counter-screen for ADAM17 exosite inhibitor project, biochemical, FRET, human ADAM10. AID 743256, 2014. shares compounds with ADAM17 inh. actives 47% (n = 2,900). recombinant ADAM10, EDANS/DABCYL FRET peptide cleavage, 3 h. inhibition, % at 6.95 µM;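 active = mean inhibition over the triplicate runs exceeds the activity threshold set in the earlier primary screen, cut at about 20% in these data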;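 note: 0% = DMSO wells and 100% = marimastat wells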
ADAM17 confirm: ADAM17 inhibitors, hit retest, confirmation, biochemical, QFRET peptide cleavage | recombinant ADAM17, EDANS/DABCYL QFRET peptide cleavage | AID 743257, 2014 | shares compounds with ADAM17 inh | inhibition, % at 6.95 µM | actives 65% (n = 2,900);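 active = mean inhibition across replicates above the hit cutoff set in the primary screen, cut at about 8.5% in these data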;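 note: 0% = DMSO wells and 100% = marimastat wells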
Starred values were filed as active, the others as inactive; . = no result shown.

SMILES	ADAM10 inh	KLK7 zymogen act	PLC-gamma1 inh	PLC-beta3 inh	ADAM17 inh	ADAM10 counter	ADAM17 confirm
COC(=O)[C@]12C[C@H](CC(=O)NCc3cccs3)C(=O)N(CCC3=CCCCC3)C1=C[C@H](C(C)C)O[C@@H]2C1CC1	1	0	-1	0	-1	.	.
COc1cccc2sc3ccc(NCCC4CCCN4C)cc3c(=O)c12 (stereo not drawn)	-17	0	-85	-119	-4	.	.
O=C(Nc1ccccc1)C1=C[C@H](c2ccc(Br)cc2)C[C@H](OCc2ccc(CO)cc2)O1	18	1	2	3	10*	29*	24*
COc1cccc(NC2c3ccccc3C(=O)N2Cc2ccccc2Cl)c1 (stereo not drawn)	13	0	7	-3	12*	12	11*
CC(C)=CCc1c2c(c3occ(-c4ccc(O)c(O)c4)c(=O)c3c1O)C=CC(C)(C)O2	7	0	8	6	11*	13	8
CC(=O)c1cccc(-c2ccnc3c2CC(C(=O)Nc2cccc(C(F)(F)F)c2)O3)c1 (stereo not drawn)	5	0	1	1	8.9*	14	9
O=C(c1ccccc1)N1CC[C@H]2[C@H](CCCN2Cc2cc(F)cc(F)c2)C1	3	0	9	1	3	.	.
O=C(COC(=O)CCc1ccc(S(=O)(=O)N2CCCCC2)cc1)Nc1cccc2ccccc12	18	1	3	8	13*	26*	12*
CC(C)(C)c1ccc(OCCC(=O)OCC(=O)NC(=O)NC2CCCC2)cc1	19	0	5	-3	17*	28*	13*
CCOC(=O)CSC1=C(C#N)C(c2ccc(F)cc2)C(C(C)=O)=C(C)N1 (stereo not drawn)	13	1	-1	2	9.9*	-13	0
CCc1ccccc1NS(=O)(=O)c1cc(C)ccc1OC	-6	1	-1	-1	-3	.	.
CCN1C(=O)[C@@H]2[C@@H](c3ccc(-c4ccc(OC)cc4)c(OC)c3)N3CCCC[C@@]3(C(=O)OC)[C@@H]2C1=O	2	1	-11	-20	9.3*	-7	-1
CC(=O)c1cccc(NC(=O)CN(c2ccc(C)cc2)S(=O)(=O)c2cccc3nonc23)c1	23*	0	6	10	12*	25*	15*
COc1ccccc1CC(=O)O/N=C(\N)Cc1cccc2ccccc12	3	1	-14	-18	-2	.	.
CCOc1ccc(-n2c(=O)c3sccc3n(CC(=O)Nc3cccc(OC)c3)c2=O)cc1	-10	0	0	-9	-5	.	.
O=C(COC(=O)C1CCCCC1)Nc1cccc(Br)c1	-1	0	0	2	-1	.	.
CC1CCc2cc(F)ccc2N1C(=O)CSc1nnc2c3cc(F)ccc3n(C)c2n1 (stereo not drawn)	9	0	5	4	0	.	.
CCc1c(-c2ccccc2F)ncn1Cc1cccc(-c2ccccc2)c1	9	1	-3	-3	8	.	.
NS(=O)(=O)c1ccc(N/N=C/C=C/c2ccccc2[N+](=O)[O-])cc1	17	0	5	-8	8.7*	19	19*
CCCc1cc(-c2[nH]ncc2-c2ccc3c(c2)OCCCO3)c(O)cc1O	4	0	2	-1	11*	27*	14*
CCOC(=O)C1=C(C)N(CCCCCC(=O)O)C(=O)NC1c1ccccc1OC(=O)c1cccs1 (stereo not drawn)	5	0	6	2	10*	-1	4
O=C(Nc1ccc2c(c1)OCO2)C1Cc2c(-c3ccccc3Oc3ccccc3)ccnc2O1 (stereo not drawn)	4	0	-3	-1	8.9*	20*	9.7*
COc1ccc(-c2cc(C(=O)NN=C/C(C)=C/c3ccccc3)[nH]n2)cc1	5	-3	5	0	0	.	.
Cc1cccc(NC(=O)Cc2c(F)cccc2Cl)n1	-2	0	-1	-3	2	.	.
COc1ccccc1N=C1SCC(=O)N1Cc1ccco1	-2	0	7	2	8.9*	5	4
SMILES	ADAM10 inh	KLK7 zymogen act	PLC-gamma1 inh	PLC-beta3 inh	ADAM17 inh	ADAM10 counter	ADAM17 confirm
COC(=O)c1cccc(C(=O)N2CCCC(Nc3ccc(C)c(C)c3)C2)c1 (stereo not drawn)	10	0	2	2	11*	18	7
COc1ccc(-n2c(SCC(=O)Nc3ccc(S(=O)(=O)Nc4cc(C)nc(C)n4)cc3)nnc2-c2ccco2)cc1	-11	0	-2	-2	-1	.	.
Nn1c(SCC(=O)Nc2cccc3ccccc23)nnc1-c1n[nH]c2c1CCC2	3	1	0	4	0	.	.
Cn1c(=O)c2c(ncn2CC(=O)Nc2nc(-c3ccc(F)c(F)c3)cs2)n(C)c1=O	2	0	8	-2	8.8*	-6	0
Cc1ccc(NC(=O)COc2ccc(Br)cc2CO)cc1	9	0	3	1	9.3*	-6	0
O=C(c1cccc(C(F)(F)F)c1)N1CC[C@H]2[C@H](CCCN2Cc2ccc(F)cc2)C1	-7	0	-1	4	-2	.	.
C=CCN1C(=O)[C@@H](CC(=O)NCCc2ccccc2OC)[C@]2(C(=O)OC)CCCCC=C12	-2	0	2	2	-3	.	.
C[C@@H]1OC(C2CCCCC2)N(C)[C@H]2C[C@H]3c4[nH]c5cccc(-c6cccc(F)c6)c5c4CCN3C(=O)[C@@H]12 (stereo partly drawn)	-213	-21	-184	-234	-53	.	.
COC(=O)[C@]12CCCCC=C1N(Cc1ccc(OC)cc1)C(=O)[C@@H]2CC(=O)NCC12CC3CC(CC(C3)C1)C2	13	0	6	5	5	.	.
Nc1ccn(C2OC(COC(=O)C34CC5CC(CC(C5)C3)C4)C(O)C2O)c(=O)n1 (stereo not drawn)	-4	0	3	1	-3	.	.
CN1CCCCc2c1nc1ccccc1c2N (tested in a mixture with another compound)	-187	-1	-208	-244	-36	.	.
CC(=O)c1ccccc1OCC(=O)Nc1cccc(S(=O)(=O)N2CCCC2)c1	-11	1	9	-3	9.3*	10	4
O=S(=O)(Nc1ccc(O)c(Sc2nc3ccccc3s2)c1)c1cccc2ccccc12	18	0	2	0	9.0*	42*	22*
CC(C)(C)C(=O)Nc1ccc(Sc2ccc([N+](=O)[O-])cc2)cc1	13	1	9	-2	6	.	.
O=C(COC(=O)c1ccc(Br)o1)Nc1cccc(S(=O)(=O)N2CCCCCC2)c1	12	0	1	1	9.8*	26*	15*
CC(C)NC(=O)CCc1nnc(Cc2cccc(C(F)(F)F)c2)o1	-7	0	-1	-1	-4	.	.
